This passage reports pKD results from ChEMBL document CHEMBL5598561, “ASAP - In vitro binding kinetics” (2024).

For this experiment, the target named is Nonstructural protein 3 (Zika virus) (UniProt A0A024AXB9). Particulars: PRVABC59, Concentration 10.0 uM.
Nonstructural protein 3 (Zika virus), sequence (A0A024AXB9 as listed by the source): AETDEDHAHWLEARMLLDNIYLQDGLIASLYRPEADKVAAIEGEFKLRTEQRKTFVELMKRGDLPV

`NCc1ccc(NC(=O)c2cc(Cl)cc3[nH]ncc23)cc1`: the negative-log KD (pKD) reads like this: (Immobilization level 3900.0 pg/mm2, Rmax 39.0 pg/mm2, ka 344993.29 M-1s-1, kd 2.713 1/s) 5.11; (Immobilization level 4900.0 pg/mm2, Rmax 52.0 pg/mm2, ka 210233.557 M-1s-1, kd 2.157 1/s) 4.99; (Immobilization level 5500.0 pg/mm2, Rmax 46.0 pg/mm2, ka 296422.165 M-1s-1, kd 2.251 1/s) 5.12; (Immobilization level 10000.0 pg/mm2, Rmax 40.0 pg/mm2, ka 241734.917 M-1s-1, kd 1.766 1/s) 5.14; (Immobilization level 12000.0 pg/mm2, Rmax 57.0 pg/mm2, ka 217368.509 M-1s-1, kd 1.551 1/s) 5.15; (Immobilization level 13000.0 pg/mm2, Rmax 45.0 pg/mm2, ka 247269.193 M-1s-1, kd 1.32 1/s) 5.27.

Compound `Cc1ccc(NC(=O)c2cc(Cl)cc3[nH]ncc23)cc1CN` displayed a pKD (Immobilization level 3900.0 pg/mm2, Rmax 48.0 pg/mm2, ka 216599.094 M-1s-1, kd 1.609 1/s) of 5.13; a pKD (Immobilization level 4900.0 pg/mm2, Rmax 54.0 pg/mm2, ka 242573.531 M-1s-1, kd 1.329 1/s) of 5.26; a pKD (Immobilization level 5500.0 pg/mm2, Rmax 70.0 pg/mm2, ka 222473.098 M-1s-1, kd 1.517 1/s) of 5.17; a pKD (Immobilization level 10000.0 pg/mm2, Rmax 57.0 pg/mm2, ka 286418.042 M-1s-1, kd 1.725 1/s) of 5.22; a negative logarithm of the KD (pKD) (Immobilization level 12000.0 pg/mm2, Rmax 54.0 pg/mm2, ka 243003.449 M-1s-1, kd 1.258 1/s) of 5.29; a pKD (Immobilization level 13000.0 pg/mm2, Rmax 74.0 pg/mm2, ka 258887.039 M-1s-1, kd 1.289 1/s) of 5.3.

Turning to `Cc1ccc(C(=O)Nc2ccc3c(c2)CNC3)c2[nH]ncc12`, the negative-log KD (pKD) is 4.72 (Immobilization level 10000.0 pg/mm2, Rmax 28.0 pg/mm2, ka 287009.784 M-1s-1, kd 5.44 1/s); 4.63 (Immobilization level 12000.0 pg/mm2, Rmax 65.0 pg/mm2, ka 163548.417 M-1s-1, kd 3.844 1/s); 4.66 (Immobilization level 13000.0 pg/mm2, Rmax 48.0 pg/mm2, ka 218448.051 M-1s-1, kd 4.78 1/s).

Turning to `NCc1ccc(NC(=O)c2cc(Cl)cc3[nH]ncc23)cc1F`, the pKD runs as follows: (Immobilization level 3900.0 pg/mm2, Rmax 23.0 pg/mm2, ka 241912.451 M-1s-1, kd 2.753 1/s) 4.94; (Immobilization level 4900.0 pg/mm2, Rmax 19.0 pg/mm2, ka 418363.843 M-1s-1, kd 3.02 1/s) 5.14; (Immobilization level 5500.0 pg/mm2, Rmax 22.0 pg/mm2, ka 268076.557 M-1s-1, kd 2.711 1/s) 5; (Immobilization level 12000.0 pg/mm2, Rmax 15.0 pg/mm2, ka 138303.314 M-1s-1, kd 1.565 1/s) 4.95; (Immobilization level 13000.0 pg/mm2, Rmax 64.0 pg/mm2, ka 32485.569 M-1s-1, kd 2.272 1/s) 4.16.

As for `CC(C)(C)c1ccc(Cl)cc1C(=O)Nc1ccc2c(c1)CNC2`, the pKD runs as follows: (Immobilization level 10000.0 pg/mm2, Rmax 29.0 pg/mm2, ka 451041.562 M-1s-1, kd 5.162 1/s) 4.94; (Immobilization level 12000.0 pg/mm2, Rmax 32.0 pg/mm2, ka 233803.873 M-1s-1, kd 2.593 1/s) 4.96; (Immobilization level 13000.0 pg/mm2, Rmax 24.0 pg/mm2, ka 278548.314 M-1s-1, kd 2.759 1/s) 5.

The compound `N[C@H]1Cc2ccc(NC(=O)c3cc(Cl)cc4[nH]ncc34)cc2C1` yielded a pKD (Immobilization level 3900.0 pg/mm2, Rmax 32.0 pg/mm2, ka 340293.713 M-1s-1, kd 0.278 1/s) of 6.09; a negative-log KD (pKD) (Immobilization level 4900.0 pg/mm2, Rmax 50.0 pg/mm2, ka 211944.111 M-1s-1, kd 0.288 1/s) of 5.87; a pKD (Immobilization level 5500.0 pg/mm2, Rmax 52.0 pg/mm2, ka 230237.04 M-1s-1, kd 0.293 1/s) of 5.9; a pKD (Immobilization level 10000.0 pg/mm2, Rmax 43.0 pg/mm2, ka 451655.452 M-1s-1, kd 0.518 1/s) of 5.94; a pKD (Immobilization level 12000.0 pg/mm2, Rmax 66.0 pg/mm2, ka 170946.752 M-1s-1, kd 0.316 1/s) of 5.73; a negative-log KD (pKD) (Immobilization level 13000.0 pg/mm2, Rmax 60.0 pg/mm2, ka 295502.849 M-1s-1, kd 0.406 1/s) of 5.86.

On to `N#Cc1cc(Cl)cc(C(=O)Nc2ccc3c(c2)CNC3)c1`, for which the negative logarithm of the KD (pKD) came to 5.97 (Immobilization level 10000.0 pg/mm2, Rmax 13.0 pg/mm2, ka 937740.865 M-1s-1, kd 1.0 1/s); 6.02 (Immobilization level 12000.0 pg/mm2, Rmax 30.0 pg/mm2, ka 568340.521 M-1s-1, kd 0.543 1/s); 6.04 (Immobilization level 13000.0 pg/mm2, Rmax 21.0 pg/mm2, ka 849954.362 M-1s-1, kd 0.772 1/s).

Regarding `C[C@@H](N)c1ccc(NC(=O)c2cc(Cl)cc3[nH]ncc23)cc1`, the pKD reads like this: (Immobilization level 3900.0 pg/mm2, Rmax 41.0 pg/mm2, ka 249513.67 M-1s-1, kd 1.946 1/s) 5.11; (Immobilization level 4900.0 pg/mm2, Rmax 50.0 pg/mm2, ka 225007.554 M-1s-1, kd 1.686 1/s) 5.12; (Immobilization level 5500.0 pg/mm2, Rmax 61.0 pg/mm2, ka 227099.936 M-1s-1, kd 1.979 1/s) 5.06; (Immobilization level 10000.0 pg/mm2, Rmax 53.0 pg/mm2, ka 348896.97 M-1s-1, kd 2.109 1/s) 5.22; (Immobilization level 12000.0 pg/mm2, Rmax 62.0 pg/mm2, ka 212895.642 M-1s-1, kd 1.524 1/s) 5.14; (Immobilization level 13000.0 pg/mm2, Rmax 66.0 pg/mm2, ka 290082.005 M-1s-1, kd 1.572 1/s) 5.27.

As to `O=C(Nc1ccc2c(c1)CNC2)c1cc(Cl)cc2nccnc12`, the pKD is, setting by setting: (Immobilization level 10000.0 pg/mm2, Rmax 21.0 pg/mm2, ka 195303.568 M-1s-1, kd 2.342 1/s) 4.92; (Immobilization level 12000.0 pg/mm2, Rmax 40.0 pg/mm2, ka 106100.572 M-1s-1, kd 1.111 1/s) 4.98; (Immobilization level 13000.0 pg/mm2, Rmax 32.0 pg/mm2, ka 148862.644 M-1s-1, kd 1.839 1/s) 4.91.

For the compound `CNCc1cccc(NC(=O)c2cc(Cl)cc3[nH]ncc23)c1`, the pKD by setting is: (Immobilization level 3900.0 pg/mm2, Rmax 52.0 pg/mm2, ka 146599.437 M-1s-1, kd 4.892 1/s) 4.48; (Immobilization level 4900.0 pg/mm2, Rmax 92.0 pg/mm2, ka 51361.571 M-1s-1, kd 2.243 1/s) 4.36; (Immobilization level 5500.0 pg/mm2, Rmax 53.0 pg/mm2, ka 187092.368 M-1s-1, kd 3.041 1/s) 4.79; (Immobilization level 12000.0 pg/mm2, Rmax 56.0 pg/mm2, ka 231928.789 M-1s-1, kd 3.617 1/s) 4.81.

The compound `Cc1ncc(Br)cc1C(=O)Nc1ccc2c(c1)CNC2` yielded a negative-log KD (pKD) (Immobilization level 3900.0 pg/mm2, Rmax 35.0 pg/mm2, ka 305396.759 M-1s-1, kd 1.511 1/s) of 5.3; a negative logarithm of the KD (pKD) (Immobilization level 4900.0 pg/mm2, Rmax 50.0 pg/mm2, ka 284203.309 M-1s-1, kd 1.434 1/s) of 5.3; a negative logarithm of the KD (pKD) (Immobilization level 5500.0 pg/mm2, Rmax 66.0 pg/mm2, ka 223031.106 M-1s-1, kd 1.457 1/s) of 5.18; a pKD (Immobilization level 12000.0 pg/mm2, Rmax 11.0 pg/mm2, ka 147874.405 M-1s-1, kd 1.474 1/s) of 5; a pKD (Immobilization level 13000.0 pg/mm2, ka 192202.373 M-1s-1, kd 1.118 1/s) of 5.24.

For the compound `O=C(Nc1ccc2c(c1)CNCCO2)c1cc(Cl)cc2[nH]ncc12`, the negative logarithm of the KD (pKD) runs as follows: (Immobilization level 10000.0 pg/mm2, Rmax 42.0 pg/mm2, ka 416936.25 M-1s-1, kd 0.968 1/s) 5.63; (Immobilization level 12000.0 pg/mm2, Rmax 47.0 pg/mm2, ka 414358.163 M-1s-1, kd 0.643 1/s) 5.81; (Immobilization level 13000.0 pg/mm2, Rmax 56.0 pg/mm2, ka 373791.933 M-1s-1, kd 0.809 1/s) 5.67.

For `N#C[C@]1(Nc2ccc3c(c2)CNC3)C(=O)Nc2ccc(Cl)cc21`, the pKD (Immobilization level 10000.0 pg/mm2, Rmax 25.0 pg/mm2, ka 264211.625 M-1s-1, kd 1.585 1/s) was 5.22; the negative logarithm of the KD (pKD) (Immobilization level 12000.0 pg/mm2, Rmax 32.0 pg/mm2, ka 105814.14 M-1s-1, kd 0.856 1/s) was found to be 5.09; the pKD (Immobilization level 13000.0 pg/mm2, Rmax 39.0 pg/mm2, ka 121808.508 M-1s-1, kd 1.295 1/s) amounted to 4.97.

Broadly, the pKD is the negative decadic logarithm of the KD, by convention in mol/L.
